The results in this text go back to PubChem BioAssay AID1211 (NMMLSC, 2008).

Unmarked numbers belong to inactive results. The source made the active and inactive calls. The rule behind the calls is not given here.

The target in this assay is Estrogen receptor (Homo sapiens) (UniProt P03372). The assay can be described thus: ERalpha ligand binders by competition, primary screen, cell-based, Cos7 ERalpha-GFP, flow cytometry (AID 1211).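 Note: 0% = DMSO vehicle wells and 100% = no E2-Alexa633 signal left.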 Particulars: fluorescent ligand competition, at 10 µM, hits give high values.
Chain of Estrogen receptor (Homo sapiens) (P03372 whole entry, looked up): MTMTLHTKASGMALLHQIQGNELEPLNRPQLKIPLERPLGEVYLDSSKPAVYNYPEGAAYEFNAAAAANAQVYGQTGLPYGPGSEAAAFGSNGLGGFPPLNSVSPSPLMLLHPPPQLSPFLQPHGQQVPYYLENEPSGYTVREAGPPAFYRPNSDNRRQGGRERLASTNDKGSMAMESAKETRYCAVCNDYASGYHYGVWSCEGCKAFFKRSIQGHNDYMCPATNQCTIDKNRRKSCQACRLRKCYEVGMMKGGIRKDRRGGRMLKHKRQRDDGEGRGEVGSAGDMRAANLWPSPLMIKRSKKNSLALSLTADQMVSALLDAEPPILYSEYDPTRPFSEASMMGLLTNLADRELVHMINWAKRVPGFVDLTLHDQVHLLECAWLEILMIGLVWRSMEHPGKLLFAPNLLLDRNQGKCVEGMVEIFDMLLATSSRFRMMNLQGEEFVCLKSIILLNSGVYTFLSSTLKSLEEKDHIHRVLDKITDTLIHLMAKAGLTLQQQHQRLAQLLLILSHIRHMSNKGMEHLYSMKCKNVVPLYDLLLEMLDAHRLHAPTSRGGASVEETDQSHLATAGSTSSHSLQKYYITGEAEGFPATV
Turning to `CCOC(=O)c1c(C)[nH]c(C)c1C(=O)CSc1nnc(-c2cc(OC)c(OC)c(OC)c2)o1`, the inhibition of ligand binding was 57%. With `Cc1cc(C)cc(OCC(=O)Nc2ccc(N3CCCC3)cc2)c1`, the inhibition of ligand binding was 80% (active). The result for `CCOC(=O)C1CCCN(C(=O)c2cc3ncc(Br)cn3n2)C1` (stereo not drawn) reads 3%; that for `Cc1ccccc1CSCC(=O)NC(=O)NCc1ccco1`, 53%. The result for `O=C(O)c1ccc(Cl)c2c1C1C=CCC1C(c1ccccn1)N2` (stereo not drawn) reads 43%; that for `COc1nnc(-c2ccc(C(=O)N3C[C@@H]4C[C@H](C3)c3cccc(=O)n3C4)cc2)c2ccccc12`, 1%. The figure for `Cc1nn2cc(-c3ccc(N)cc3)nc2s1` is 28%. In the case of `CCCOc1ccc(-c2nn(-c3ccccc3)cc2/C=C2\SC(N)=NC2=O)cc1`, the inhibition of ligand binding is 50%.

For `CCOC(=O)Cc1cc(-c2ccc(O)cc2)nc2ccc3ccccc3c12`, the inhibition of ligand binding was 37%. The result for `O=C(O)C1Nc2c(C(=O)N3CCOCC3)cccc2C2C=CCC12` (stereo not drawn) reads 28%; that for `O=C(Nc1ccc2c(c1)nc1n2CCSC1)c1ccco1`, 20%; that for `COc1ccc(-c2nn(-c3ccccc3)cc2/C=C2/SC(=S)N(Cc3ccco3)C2=O)c(C)c1`, 21% (active).

Consider `CC(C)(C)OC(=O)N1CCN(c2ccc(NC(=O)Cn3nnc(-c4ccccc4)n3)cc2)CC1`, for which the inhibition of ligand binding is 37%. Regarding `COc1ccc2[nH]c3nc(SCc4nnc(-c5ccc(C)cc5)o4)nnc3c2c1`, the inhibition of ligand binding is 64%. `O=C(Nc1cnn(C23CC4CC(CC(C4)C2)C3)c1)c1cnn2c(C(F)(F)F)cc(-c3ccco3)nc12`: the inhibition of ligand binding was 48%. The figure for `C/C=C(/C(=C/C)c1ccc(O)cc1)c1ccc(O)cc1` is 76% (active); for `COc1ccc(C)cc1-n1nnnc1SCC(=O)NC(=O)NCc1ccco1` it is 15%. The figure for `C/C(N)=C(/C#N)C(=O)CSc1nnnn1-c1ccc(C)cc1` is 9%. The figure for `CCCCCc1nnc(NC(=O)Cc2cccs2)s1` is 26%; for `Cc1ccc(-c2cc(C(=O)NCc3ccco3)c3ccccc3n2)o1` it is 60%. As to `O=C(Cn1c(=O)n(Cc2ccco2)c(=O)c2c3c(sc21)CCCCC3)Nc1ccccc1`, the inhibition of ligand binding was 51%. `O=C(Nc1cccc2cccc(NC(=O)c3ccco3)c12)c1ccco1`: the inhibition of ligand binding is 54%. The result for `Cc1ccc(-c2nnc(-c3ccc(NC(=O)c4ccco4)cc3)o2)cc1` reads 0%; that for `COc1ccc(N2C(=O)c3ccccc3NC2c2ccc(OC)c(CSc3ccccn3)c2)cc1` (stereo not drawn), 40%; that for `O=c1c(OC2OC(CO)C(O)C(O)C2O)c(-c2ccc(O)c(O)c2)oc2cc(O)cc(O)c12` (stereo not drawn), 39%. The figure for `Cc1cc(Cl)ccc1OCC(=O)OC(C)C(=O)N(C)C` (stereo not drawn) is 30%; for `O=C(NCc1ccco1)c1cc2ccc(O)cc2oc1=O` it is 5%. Consider `C/C(N)=C(/C#N)C(=O)CSc1nnc(Nc2ccccc2C)s1`, for which the inhibition of ligand binding is 48%. Regarding `O=C1c2ccccc2C(=O)N1/N=C/c1ccc(O)c(O)c1`, the inhibition of ligand binding is 32%.

In the case of `O=C(COC(=O)CC1CCCC1)Nc1cc2c(cc1Cl)C(=O)c1ccccc1C2=O`, the inhibition of ligand binding was 37%. Regarding `COc1ccc(OC)c(NC(=O)c2cc(-c3ccc(C)cc3O)n[nH]2)c1`, the inhibition of ligand binding is 40%.

In the case of `O=C(Cc1cccs1)Nc1nncs1`, the inhibition of ligand binding was 33%. The figure for `CCc1ccc(NC(=O)c2noc3c2CCC3)cc1` is 2%; for `Cc1ccc(S(=O)(=O)Cc2ccc(C(=O)N3CCc4ccccc4C3)o2)cc1` it is 54%. In the case of `O=C1C=CC(O)(c2cc(=O)c3c(O)cc(O)cc3o2)C=C1`, the inhibition of ligand binding was 38%. With `Cc1ccc2c(Cl)cc(Cl)c(OCC(=O)NCc3ccco3)c2n1`, the inhibition of ligand binding was 21%. The figure for `CCOC(=O)c1c(NC(=O)CSc2nnc(-c3ccccc3)o2)sc(C(C)=O)c1C` is 21%; for `Cc1c2cc(O)c(=O)cc-2oc2cc(O)c(O)cc12` it is 31%.
